# Experimental data taken from PubChem BioAssay (Tox21).
# “And” between values parts separate entries of the source, which are not always exact repeats. Identical values can stand only once. Records with an inconclusive call do not appear. Where a call stands in place of a potency, no number is given. Where a structure was tested more than once in an assay, its records may differ in their call. The source made the active and inactive calls. Unless noted, calls follow the shape of the dose curve; as a rule, active = well fitted curve in the direction sought with a large enough effect in the repeat runs; inconclusive = weak or mixed curves; inactive = no such curve, though single readings can be large; an effect the other way counts as inactive or inconclusive.
# Key:
# [1] = qHTS assay to identify small molecule antagonists of the glucocorticoid receptor (GR) signaling pathway - cell viability counter screen (AID 720693); also: nearly all actives have a fitted effect of over 55% in size
# [2] = qHTS assay for identifying genotoxic compounds that show differential cytotoxicity against isogenic chicken DT40 cell lines with known DNA damage response pathways - Rev3 mutant cell line (AID 743014); also: nearly all actives have a fitted effect of over 55% in size; also: potency is read from the fitted curve at half-maximal effect
# [3] = qHTS assay for identifying genotoxic compounds that show differential cytotoxicity against isogenic chicken DT40 cell lines with known DNA damage response pathways - Rad54/Ku70 mutant cell line (AID 743015); also: nearly all actives have a fitted effect of over 60% in size; also: potency is read from the fitted curve at half-maximal effect
# [4] = qHTS assay to identify small molecule antagonists of the androgen receptor (AR) signaling pathway using the MDA cell line - cell viability counter screen (AID 743041; also: nearly all actives have a fitted effect of over 45% in size; also: potency is read from the fitted curve at half-maximal effect)
# How it was run: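 Using the breast carcinoma line MDA-kb2 AR-luc, test chemicals were co-incubated with R1881 for 16 h; CellTiter-Fluor reagent, added at 15.5 h, provided a fluorescence measure of live cells.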
# [5] = qHTS assay to identify small molecule antagonists of the androgen receptor (AR) signaling pathway - cell viability counter screen (AID 743033; also: nearly all actives have a fitted effect of over 45% in size; also: potency is read from the fitted curve at half-maximal effect)
# [6] = molecular target: Androgen receptor (Homo sapiens) (UniProt P10275); assay: qHTS assay to identify small molecule agonists of the androgen receptor (AR) signaling pathway (AID 743036; active = well fitted activation curve with a large enough effect in the signal ratio in the repeat runs, with a control signal flat, not every such curve was filed as active; the % refers to the signal ratio)
# How it was run: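 Screening used 2,000 AR-bla HEK293 cells per well, treated 16 h at 37C with test compounds in DMSO alongside positive and DMSO-only controls; beta-lactamase activity was then read by LiveBLAzer B/G FRET fluorescence after 2 h at room temperature.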
# [7] = molecular target: Androgen receptor (Homo sapiens) (UniProt P10275); assay: qHTS assay to identify small molecule agonists of the androgen receptor (AR) signaling pathway using the MDA cell line (AID 743040; also: nearly all actives have a fitted effect of over 20% in size)
# How it was run: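 Stable MMTV-luciferase reporter in MDA-kb2 cells; note the promoter carries GR as well as AR response elements. 16 h compound treatment, 37C, 0% CO2; ONE-Glo luminescence endpoint.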
# [8] = molecular target: Androgen receptor (Homo sapiens) (UniProt P10275); assay: qHTS assay to identify small molecule antagonists of the androgen receptor (AR) signaling pathway using the MDA cell line (AID 743042; also: nearly all actives have a fitted effect of over 55% in size; also: potency is read from the fitted curve at half-maximal effect)
# How it was run: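 Antagonist mode: compounds plus R1881 agonist added to MDA-kb2 AR-luc cells, incubated 16 h at 37C. Luciferase reporter luminescence quantified, with multiplexed CellTiter-Fluor readout for cell viability.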
# [9] = qHTS assay for identifying genotoxic compounds that show differential cytotoxicity against isogenic chicken DT40 cell lines with known DNA damage response pathways - wild type cell line (AID 743012); also: nearly all actives have a fitted effect of over 60% in size; also: potency is read from the fitted curve at half-maximal effect
# How it was run: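 Luminescent ATP viability signal (CellTiter-Glo, 30 min RT) recorded after wild type DT40 cells were incubated with compounds for 40 h at 37 C/5% CO2.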
# [10] = molecular target: Androgen receptor (Homo sapiens) (UniProt P10275); assay: qHTS assay to identify small molecule antagonists of the androgen receptor (AR) signaling pathway (AID 743035; active = well fitted inhibition curve with a large enough effect in the signal ratio in the repeat runs, not every such curve was filed as active; the % refers to the signal ratio; also: potency is read from the fitted curve at half-maximal effect)
# How it was run: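 Quantitative HTS of the Tox21 10K library used HEK293 AR-UAS-bla cells stimulated with R1881 alongside compound for 16 h at 37C, followed by beta-lactamase FRET detection (LiveBLAzer B/G, 2 h, RT).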
# Chain of Androgen receptor (Homo sapiens) (P10275 whole entry, looked up): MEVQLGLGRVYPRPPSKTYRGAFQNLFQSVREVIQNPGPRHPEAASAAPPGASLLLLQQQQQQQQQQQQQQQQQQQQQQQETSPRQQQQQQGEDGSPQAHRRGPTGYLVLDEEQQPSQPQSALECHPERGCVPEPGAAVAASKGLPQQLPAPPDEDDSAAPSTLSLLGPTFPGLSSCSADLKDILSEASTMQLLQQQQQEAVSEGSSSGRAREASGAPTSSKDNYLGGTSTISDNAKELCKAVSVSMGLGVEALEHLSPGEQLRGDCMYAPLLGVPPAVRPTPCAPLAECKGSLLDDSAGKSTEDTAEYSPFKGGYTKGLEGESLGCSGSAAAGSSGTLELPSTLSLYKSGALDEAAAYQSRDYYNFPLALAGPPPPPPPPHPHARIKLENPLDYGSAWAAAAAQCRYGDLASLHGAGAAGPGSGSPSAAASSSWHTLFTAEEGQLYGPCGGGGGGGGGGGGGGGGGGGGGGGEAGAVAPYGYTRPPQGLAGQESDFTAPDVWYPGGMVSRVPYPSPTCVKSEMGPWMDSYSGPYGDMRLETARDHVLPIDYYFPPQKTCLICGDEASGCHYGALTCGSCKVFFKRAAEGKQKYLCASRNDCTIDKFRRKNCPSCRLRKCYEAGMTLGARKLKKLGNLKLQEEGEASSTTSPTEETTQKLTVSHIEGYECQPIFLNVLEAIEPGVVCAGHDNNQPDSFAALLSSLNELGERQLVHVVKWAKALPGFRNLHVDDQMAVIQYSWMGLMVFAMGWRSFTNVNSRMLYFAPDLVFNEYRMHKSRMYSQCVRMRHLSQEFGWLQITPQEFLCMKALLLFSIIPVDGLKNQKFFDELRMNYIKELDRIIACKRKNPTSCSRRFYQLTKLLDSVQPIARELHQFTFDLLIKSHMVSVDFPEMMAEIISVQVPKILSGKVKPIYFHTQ
smiles,measurement,setting,value
CN1C(=O)c2ccccc2C1=O,Potency,[1],inactive
same,Potency,[2],68.6 µM (active)
same,Potency,[3],61.1 µM (active)
same,Potency,[4],inactive
O=C(OCC(O)CO)c1ccccc1Nc1ccnc2cc(Cl)ccc12 (stereo unspecified),Potency,[1],inactive
same,Potency,[2],inactive
same,Potency,[5],inactive
same,outcome,[6],inactive
same,outcome,[7],inactive
same,Potency,[4],inactive
same,Potency,[8],inactive
O=C(O)CCCCCCCCCCCBr,Potency,[1],inactive
same,Potency,[2],inactive
same,Potency,[5],inactive
same,Potency,[4],inactive
OC[C@H]1O[C@@H](n2cnc3c(=S)nc[nH]c32)[C@H](O)[C@@H]1O,Potency,[1],inactive
same,Potency,[9],13.3 µM (active)
same,Potency,[4],inactive
C=C(C)CCCC(C)CCO (stereo unspecified),Potency,[1],inactive
same,Potency,[3],54.5 µM (active)
same,Potency,[5],inactive
same,Potency,[4],inactive
C=C/C(C)=C/C/C=C(\C)CCC=C(C)C,Potency,[1],inactive
same,Potency,[2],61.1 µM (active)
same,Potency,[5],inactive
CC(=O)Nc1ccc(C)cc1C,Potency,[1],inactive
same,Potency,[2],inactive
same,Potency,[3],inactive
same,Potency,[5],inactive
same,Potency,[4],inactive
O=C(CCCN1CC=C(n2c(=O)[nH]c3ccccc32)CC1)c1ccc(F)cc1,Potency,[1],inactive
same,Potency,[9],29.8 µM (active)
same,Potency,[5],inactive
same,Potency,[4],inactive
Cc1ccc(C(C)(C)O)cc1,Potency,[1],inactive
same,Potency,[2],inactive
same,Potency,[3],inactive
same,Potency,[5],inactive
same,Potency,[4],inactive
CC(CN(C)C)C(C)(O)Cc1ccc(Cl)cc1 (stereo unspecified),Potency,[1],inactive
same,Potency,[9],inactive
same,Potency,[5],inactive
same,Potency,[10],inactive
same,outcome,[6],inactive
same,outcome,[7],inactive
same,Potency,[8],inactive
C[C@H]1c2cccc(O)c2C(O)=C2C(=O)[C@]3(O)C(O)=C(C(N)=O)C(=O)[C@@H](N(C)C)[C@@H]3[C@@H](O)[C@@H]21,Potency,[1],inactive
same,Potency,[5],inactive
same,Potency,[10],inactive
same,outcome,[7],inactive
same,Potency,[4],inactive
same,Potency,[8],inactive
CCCCCC#CC(=O)OC,Potency,[1],inactive
same,Potency,[2],inactive
same,Potency,[5],inactive
same,Potency,[4],inactive
Oc1cccc(Nc2ccccc2)c1,Potency,[1],inactive
same,Potency,[9],inactive
same,Potency,[5],inactive
same,Potency,[4],inactive
C[C@@H](O)[C@H]1C(=O)N2C(C(=O)O)=C([C@H]3CCCO3)S[C@H]12,Potency,[1],inactive
same,Potency,[2],inactive
same,Potency,[3],inactive
same,Potency,[5],inactive
same,Potency,[10],inactive
same,outcome,[6],inactive
same,outcome,[7],inactive
same,Potency,[8],inactive
CCOC(=O)C1=C(C)NC(C)=C(C(=O)OC)C1c1cccc(Cl)c1Cl (stereo unspecified),Potency,[1],inactive
same,Potency,[9],23.7 µM (active)
same,Potency,[5],inactive
same,Potency,[4],inactive
Nc1nc2ccc([N+](=O)[O-])cc2s1,Potency,[1],inactive
same,Potency,[2],64.8 µM (active)
same,Potency,[5],inactive
same,outcome,[7],inactive
same,Potency,[8],inactive
c1cc(N(CC2CO2)CC2CO2)ccc1Cc1ccc(N(CC2CO2)CC2CO2)cc1 (stereo unspecified),Potency,[9],3.44 µM (active)
same,Potency,[2],0.0611 µM (active)
same,Potency,[3],1.93 µM (active)
same,Potency,[5],54.9 µM (active)
same,outcome,[7],inactive
same,Potency,[4],inactive
same,Potency,[8],27.3 µM (active)
CC(C)C=O,Potency,[1],inactive
same,Potency,[5],inactive
same,Potency,[4],inactive
CC1=Nc2ccc3ccccc3c2C1(C)C,Potency,[1],inactive
same,outcome,[6],inactive
same,outcome,[7],inactive
same,Potency,[8],inactive
C[C@@H]1CC(=O)NN=C1c1ccc(NN=C(C#N)C#N)cc1,Potency,[9],18.8 µM (active)
same,Potency,[2],18.8 µM (active)
same,Potency,[3],21.1 µM (active)
same,outcome,[7],inactive
same,Potency,[4],29.8 µM (active)
O=C(CCc1ccc(O)cc1)c1c(O)cc(O)cc1O,Potency,[2],62.5 µM (active)
same,Potency,[8],inactive
Brc1cc2ccccc2c2ccccc12,Potency,[1],inactive
same,Potency,[5],inactive
same,Potency,[4],inactive
CCOC(=O)/C=C/C(=O)OCC,Potency,[9],inactive
same,Potency,[2],inactive
same,Potency,[3],inactive
same,Potency,[5],inactive
CCCCCCCCOc1ccc(C(=O)O)cc1,Potency,[9],inactive
same,Potency,[2],inactive
same,Potency,[3],inactive
same,Potency,[5],inactive
same,Potency,[4],inactive
O=C1c2ccccc2C(=O)C1(O)O,Potency,[2],24.5 µM (active)
same,Potency,[3],27.4 µM (active)
O=C=Nc1ccc(Cl)c(Cl)c1,Potency,[1],inactive
same,Potency,[5],inactive
same,Potency,[4],inactive
Cc1cc(O)ccc1O,Potency,[9],inactive
same,Potency,[2],inactive
same,Potency,[3],inactive
same,Potency,[5],inactive
same,Potency,[4],inactive
C[C@]12CC[C@@H]3c4ccc(O)cc4CC[C@H]3[C@@H]1CC[C@@H]2OC(=O)CCC1CCCC1,Potency,[9],11.9 µM (active)
same,Potency,[2],24.3 µM (active)
same,Potency,[5],inactive
same,Potency,[4],inactive
O=C(Cn1ccnc1[N+](=O)[O-])NCCO,Potency,[9],inactive
same,Potency,[2],inactive
same,Potency,[5],inactive
same,Potency,[10],inactive
same,outcome,[6],inactive
same,outcome,[7],inactive
same,Potency,[4],inactive
same,Potency,[8],inactive
C/C=C/C=C/C=O,Potency,[2],54.1 µM (active)
same,Potency,[5],inactive
same,outcome,[7],inactive
same,Potency,[4],inactive
same,Potency,[8],inactive
O=[N+]([O-])c1cc(C2CCCCC2)c(O)c([N+](=O)[O-])c1,Potency,[9],17.2 µM (active)
same,Potency,[2],21.6 µM (active)
same,Potency,[3],19.3 µM (active)
same,Potency,[10],5.48 µM (active)
same,outcome,[7],inactive
same,Potency,[8],12.2 µM (active)
CCCCCC[C@@H](O)C/C=C\CCCCCCCC(=O)O,Potency,[9],inactive and 29.8 µM (active)
same,Potency,[2],inactive
same,Potency,[3],inactive and 23.7 µM (active) and 48.6 µM (active)
same,Potency,[5],inactive
same,Potency,[4],inactive
COC(=O)C1=C(C)NC(C)=C(C(=O)O[C@@H]2CCCN(Cc3ccccc3)C2)[C@@H]1c1cccc([N+](=O)[O-])c1,Potency,[9],13.3 µM (active)
same,Potency,[2],21.1 µM (active)
same,Potency,[3],13.3 µM (active)
O=C=Nc1cccc(C(F)(F)F)c1,Potency,[1],inactive
same,Potency,[10],48.6 µM (active)
same,outcome,[6],inactive
same,outcome,[7],inactive
same,Potency,[4],inactive
same,Potency,[8],inactive
CC1(CN2CCC(n3c(=O)[nH]c4ccccc43)CC2)OCc2ccccc2-n2cccc21 (stereo unspecified),Potency,[9],21.1 µM (active)
same,Potency,[2],29.8 µM (active)
same,Potency,[3],21.1 µM (active)
same,Potency,[5],inactive
Cc1ccc(Cl)c(Nc2ccccc2C(=O)O)c1Cl,Potency,[5],inactive
C/C=C(/C(=C/C)c1ccc(O)cc1)c1ccc(O)cc1,Potency,[9],inactive
same,Potency,[4],inactive
CC(=O)N/N=C/c1ccc([N+](=O)[O-])o1,Potency,[9],11.9 µM (active)
same,Potency,[2],10.6 µM (active)
same,Potency,[3],18.8 µM (active)
same,Potency,[5],inactive
CCCCN1CCCC1C(=O)Nc1c(C)cc(C)cc1C (stereo unspecified),Potency,[9],16.8 µM (active)
same,Potency,[2],23.7 µM (active)
same,Potency,[5],inactive
same,Potency,[4],inactive
OC(CCN1CCCC1)(c1ccccc1)C1CCCCC1 (stereo unspecified),Potency,[9],11.4 µM (active)
same,Potency,[10],inactive
same,outcome,[6],inactive
same,outcome,[7],inactive
same,Potency,[4],inactive
same,Potency,[8],inactive
CCCCCCCCCCCCCCN(CCO)CCO,Potency,[9],2.43 µM (active)
same,Potency,[2],1.09 µM (active)
same,Potency,[3],2.43 µM (active)
same,Potency,[5],43.6 µM (active)
same,Potency,[4],inactive
Cc1cc2c(OCC(CNC(C)(C)C)OC(=O)c3ccccc3)cccc2[nH]1 (stereo unspecified),Potency,[1],inactive
same,Potency,[5],inactive
same,Potency,[4],inactive
COc1ccccc1NC(=O)c1cc2ccccc2cc1O,Potency,[9],43.3 µM (active)
same,Potency,[2],48.6 µM (active)
same,Potency,[3],30.6 µM (active)
same,Potency,[5],13.8 µM (active)
same,outcome,[6],inactive
same,outcome,[7],inactive
CC(=O)NC1(c2cccc(F)c2)CCN(CC[C@@]2(c3ccc(Cl)c(Cl)c3)CN(c3ccccc3)C(=O)CO2)CC1,Potency,[9],43.4 µM (active)
same,Potency,[2],54.6 µM (active)
same,Potency,[3],48.7 µM (active)
same,Potency,[5],39 µM (active)
C1C[C@@H]2[C@H]3CC[C@H](C3)[C@@H]2C1,Potency,[2],inactive
same,Potency,[5],inactive
same,Potency,[4],inactive
CCC(=O)C1CC(C(C)C)CC=C1C (stereo unspecified),Potency,[9],inactive
same,Potency,[2],inactive
same,Potency,[3],inactive
same,Potency,[5],inactive
same,Potency,[10],inactive
same,outcome,[6],inactive
same,outcome,[7],inactive
same,Potency,[4],inactive
same,Potency,[8],inactive
C=CC(=O)OCC1CC2CC1C1CCC(COC(=O)C=C)C21 (stereo unspecified),Potency,[2],24.3 µM (active)
CCCCC(CC)CN (stereo unspecified),Potency,[9],55.5 µM (active)
same,Potency,[2],62.3 µM (active)
same,Potency,[3],55.5 µM (active)
same,Potency,[5],44.5 µM (active)
same,outcome,[6],inactive
same,outcome,[7],inactive
same,Potency,[8],inactive
CCC1(CO)COCOC1,Potency,[1],inactive
same,Potency,[5],inactive
same,Potency,[4],inactive
COC(=O)CS,Potency,[1],inactive
same,Potency,[4],inactive
CCCCCCCCC(CCCCCC)C(=O)O (stereo unspecified),Potency,[9],inactive
same,Potency,[3],inactive
same,Potency,[5],inactive
O=c1cc(-c2ccccc2)oc2cc(O)cc(O)c12,Potency,[9],54.5 µM (active)
same,Potency,[2],48.6 µM (active)
same,Potency,[3],24.3 µM (active)
same,Potency,[5],inactive
same,outcome,[7],inactive
same,Potency,[4],inactive
same,Potency,[8],inactive
CN(C(=O)CN(CCO)CC(=O)N(C)C(C)(C)Cc1ccccc1)C(C)(C)Cc1ccccc1,Potency,[1],inactive
same,Potency,[4],inactive
CCOC(=O)c1ccccc1C(=C1C=C(Br)C(=O)C(Br)=C1)c1cc(Br)c(O)c(Br)c1,Potency,[9],inactive
same,Potency,[2],inactive
same,Potency,[5],inactive
